From PubChem BioAssay (Tox21)
Records with an inconclusive call do not appear. Active and inactive are the calls of the source. Unless noted, calls follow the shape of the full dose curve.

Assays:
[1] = Nuclear factor erythroid 2-related factor 2/antioxidant responsive element (Nrf2/ARE) small molecule agonists: qHTS cell viability counter screen in human keratinocytes (AID 1919968; active = well fitted curve in the direction sought with a large enough effect in the repeat runs; an effect the other way counts as inactive or inconclusive; also: nearly all actives have a fitted effect of over 55% in size)
Outline: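 Cells of the KeratinoSens line were plated at 1,500 per well and left for 5 h before compound transfer from DMSO stocks. After a 23 h incubation (37 C, 5% CO2), CellTiter-Fluor was added. Signal was taken as fluorescence intensity 1 h later.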

[2] = Nuclear factor erythroid 2-related factor 2/antioxidant responsive element (Nrf2/ARE) small molecule agonists: luciferase reporter gene qHTS assay in human keratinocytes (AID 1919969); also: nearly all actives have a fitted effect of over 35% in size
[3] = biological target: Gonadotropin-releasing hormone receptor (Homo sapiens) (UniProt P30968); assay: Human gonadotropin-releasing hormone receptor (GnRHR) small molecule agonists, calcium flux assay in GnRHR-HEK293 cells (AID 1920063); also: nearly all actives have a fitted effect of over 35% in size
Sequence of Gonadotropin-releasing hormone receptor (Homo sapiens) (P30968 whole entry, looked up): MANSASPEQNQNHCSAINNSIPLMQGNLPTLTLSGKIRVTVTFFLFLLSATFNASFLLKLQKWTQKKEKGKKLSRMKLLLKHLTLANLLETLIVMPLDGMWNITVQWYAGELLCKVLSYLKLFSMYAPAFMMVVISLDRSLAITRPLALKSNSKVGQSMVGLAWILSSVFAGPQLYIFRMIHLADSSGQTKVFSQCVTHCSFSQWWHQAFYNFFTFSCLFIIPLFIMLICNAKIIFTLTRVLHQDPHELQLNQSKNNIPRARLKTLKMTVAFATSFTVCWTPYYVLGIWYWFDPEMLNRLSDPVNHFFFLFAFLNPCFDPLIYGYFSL
Outline: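 Compounds dissolved in DMSO are pin-transferred onto dye-loaded GnRHR-HEK293 cells, which were seeded 18 h before at 37 C/5% CO2. Calcium signal is read as fluorescence intensity at 1 s intervals for 3 min.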

[4] = biological target: KiSS-1 receptor (Homo sapiens) (UniProt Q969F8); assay: Human kisspeptin (KISS1R) small molecule agonists, calcium flux assay in KISS1R-HEK293 cells (AID 1920064; active = well fitted curve in the direction sought with a large enough effect in the repeat runs; an effect the other way counts as inactive or inconclusive)
Sequence of KiSS-1 receptor (Homo sapiens) (Q969F8 whole entry, looked up): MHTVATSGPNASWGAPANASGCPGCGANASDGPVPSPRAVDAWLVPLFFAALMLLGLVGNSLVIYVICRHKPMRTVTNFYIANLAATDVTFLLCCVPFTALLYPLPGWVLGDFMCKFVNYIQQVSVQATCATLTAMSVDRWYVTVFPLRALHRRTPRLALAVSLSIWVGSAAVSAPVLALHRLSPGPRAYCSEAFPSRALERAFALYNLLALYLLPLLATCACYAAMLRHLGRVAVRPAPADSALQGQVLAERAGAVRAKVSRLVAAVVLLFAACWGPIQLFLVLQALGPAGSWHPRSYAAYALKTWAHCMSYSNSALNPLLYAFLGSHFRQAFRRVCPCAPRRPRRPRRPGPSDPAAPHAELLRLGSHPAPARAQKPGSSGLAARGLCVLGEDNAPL
Outline: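 Cell line: HEK293, stable human KISS1R. Dye loading 1 h at 37 C after 18 h culture. Read: kinetic fluorescence, 480/540 nm, 3 min at 1 s intervals.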

[5] = G protein-coupled receptor (GPCR) small molecule agonists, calcium flux assay: HEK293 wild type cell line counter screen (AID 1920065)
Outline: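 Tox21 10K compounds, 15 concentrations each in triplicate, pin-transferred in DMSO onto dye-loaded cells; kinetic read at 480/540 nm for 3 min, 1 s intervals.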

[6] = p53 small molecule agonists, cell-based qHTS assay with human liver microsomes (AID 1963577);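 also: p53 response element beta-lactamase reporter cells with liver microsomes plus NADPH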
Outline: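 p53RE-bla cells; 5 h settle, 37 C/5% CO2; cpd + HLM 0.5 mg/mL + NADPH 0.5 mg/mL (final); 16 h 37 C; LiveBLAzer 2 h RT dark; fluorescence readout.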

[7] = p53 small molecule agonists, cell-based qHTS assay with rat liver microsomes (AID 1963578)
Outline: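 Rat liver microsome activation: microsomes 0.5 mg/mL, NADPH 0.5 mg/mL final; p53RE-bla cells, 16 h 37 C; LiveBLAzer readout, 2 h RT dark.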

[8] = p53 small molecule agonists, cell-based qHTS assay with human liver microsomes: qHTS cell viability counter screen (AID 1963579); also: nearly all actives have a fitted effect of over 45% in size
Outline: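 Luminescent CellTiter-Glo read-out, 30 min at room temperature, gauged cytotoxicity in p53RE-bla cells exposed 16 h at 37 C to DMSO-dissolved compounds with metabolic activation by human liver microsomes and NADPH, each 0.5 mg/mL final.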

[9] = p53 small molecule agonists, cell-based qHTS assay with rat liver microsomes: qHTS cell viability counter screen (AID 1963580); also: nearly all actives have a fitted effect of over 45% in size
Outline: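 Cytotoxicity counter screen: intracellular ATP measured by CellTiter-Glo luminescence in the same wells as the beta-lactamase reporter read, on HCT-116 p53RE-bla cells exposed 16 h at 37 C to compounds with rat liver microsomes and NADPH, each 0.5 mg/mL final.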

[10] = p53 small molecule agonists, cell-based qHTS assay: qHTS cell viability counter screen (AID 1963581); also: nearly all actives have a fitted effect of over 45% in size
Outline: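 ATP content measured by luminescence in HCT-116 p53RE-bla cells treated 16 h at 37 C, same wells as the reporter screen.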

[11] = biological target: Beta-2 adrenergic receptor (Homo sapiens) (UniProt P07550); assay: Adrenergic beta2 receptor (ADRB2) small molecule antagonists, cell-based qHTS assay (AID 1963592); also: series mostly up to about 92 µM; nearly all actives have a fitted effect of over 50% in size
Sequence of Beta-2 adrenergic receptor (Homo sapiens) (P07550 whole entry, looked up): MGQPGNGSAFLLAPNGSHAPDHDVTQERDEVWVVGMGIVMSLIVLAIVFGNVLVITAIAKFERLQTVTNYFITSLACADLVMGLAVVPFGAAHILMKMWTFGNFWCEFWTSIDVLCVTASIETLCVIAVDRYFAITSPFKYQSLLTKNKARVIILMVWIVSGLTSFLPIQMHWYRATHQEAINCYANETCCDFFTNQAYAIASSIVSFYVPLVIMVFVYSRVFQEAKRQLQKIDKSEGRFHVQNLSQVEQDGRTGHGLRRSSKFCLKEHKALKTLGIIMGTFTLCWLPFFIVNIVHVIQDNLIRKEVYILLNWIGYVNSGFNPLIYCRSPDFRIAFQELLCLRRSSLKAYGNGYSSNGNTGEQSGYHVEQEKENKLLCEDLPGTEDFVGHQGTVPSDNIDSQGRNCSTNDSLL
Outline: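 Assay format: CHO-ADRB2 cells, 18-20hr seeding at 37C/5% CO2, then compound plus 1nM isoproterenol agonist mix for 0.5hr RT. Homogeneous time-resolved fluorescence cAMP detection after 1hr, expressed as 665/615 nm ratio.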

[12] = biological target: Beta-2 adrenergic receptor (Homo sapiens) (UniProt P07550); assay: Adrenergic beta2 receptor (ADRB2) small molecule agonists, cell-based qHTS assay (AID 1963593);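 also: CHO cells stably overexpressing human ADRB2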
Outline: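 CHO cells stably over-expressing ADRB2 were plated overnight at 37C, then dosed with compounds plus a stimulation mix containing 100uM IBMX and 25uM Ro-20-1724 for 0.5hr at room temperature. cAMP was measured by HTRF competition, 1hr.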

[13] = biological target: D(2) dopamine receptor (Homo sapiens) (UniProt P14416); assay: Dopamine D2 receptor (DRD2) small molecule agonists, cell-based qHTS assay (AID 1963594); also: nearly all actives have a fitted effect of over 35% in size
Sequence of D(2) dopamine receptor (Homo sapiens) (P14416 whole entry, looked up): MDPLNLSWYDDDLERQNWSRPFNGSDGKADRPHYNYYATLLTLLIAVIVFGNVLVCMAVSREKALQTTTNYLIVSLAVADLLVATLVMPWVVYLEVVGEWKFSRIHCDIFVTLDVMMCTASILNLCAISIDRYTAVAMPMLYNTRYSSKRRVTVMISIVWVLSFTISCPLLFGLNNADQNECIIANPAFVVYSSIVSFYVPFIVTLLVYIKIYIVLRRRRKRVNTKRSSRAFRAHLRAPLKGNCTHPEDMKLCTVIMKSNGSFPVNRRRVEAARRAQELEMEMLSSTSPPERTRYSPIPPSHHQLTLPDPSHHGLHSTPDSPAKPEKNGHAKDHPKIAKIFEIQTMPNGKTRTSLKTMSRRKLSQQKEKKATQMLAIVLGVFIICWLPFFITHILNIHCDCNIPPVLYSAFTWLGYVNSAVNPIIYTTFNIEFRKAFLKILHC
Outline: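 HEK293 cells stably expressing human DRD2, pre-treated with PDE inhibitor Ro20-1724 (0.1 mM final) and compound 10 min at room temperature, then stimulated with NKH477 (200nM […]) for 30 min. cAMP read by HTRF (665/620 nm).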

[14] = biological target: D(2) dopamine receptor (Homo sapiens) (UniProt P14416); assay: Dopamine D2 receptor (DRD2) small molecule antagonists, cell-based qHTS assay (AID 1963595; active = well fitted inhibition curve with a large enough effect in the signal ratio in the repeat runs, with a control signal flat; the % refers to the signal ratio)
Outline: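 In this cell-based antagonist screen, compounds act for 10 min at room temperature before a 30 min challenge with 12 nM quinpirole and 200 nM NKH477. cAMP is quantified by HTRF competition in DRD2-HEK293 cells containing 0.1 mM Ro20-1724.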

[15] = biological target: 5-hydroxytryptamine receptor 2A (Homo sapiens) (UniProt P28223); assay: 5-hydroxytryptamine receptor 2A (HTR2A) small molecule agonists, cell-based qHTS assay (AID 1963587); also: nearly all actives have a fitted effect of over 30% in size
Sequence of 5-hydroxytryptamine receptor 2A (Homo sapiens) (P28223 whole entry, looked up): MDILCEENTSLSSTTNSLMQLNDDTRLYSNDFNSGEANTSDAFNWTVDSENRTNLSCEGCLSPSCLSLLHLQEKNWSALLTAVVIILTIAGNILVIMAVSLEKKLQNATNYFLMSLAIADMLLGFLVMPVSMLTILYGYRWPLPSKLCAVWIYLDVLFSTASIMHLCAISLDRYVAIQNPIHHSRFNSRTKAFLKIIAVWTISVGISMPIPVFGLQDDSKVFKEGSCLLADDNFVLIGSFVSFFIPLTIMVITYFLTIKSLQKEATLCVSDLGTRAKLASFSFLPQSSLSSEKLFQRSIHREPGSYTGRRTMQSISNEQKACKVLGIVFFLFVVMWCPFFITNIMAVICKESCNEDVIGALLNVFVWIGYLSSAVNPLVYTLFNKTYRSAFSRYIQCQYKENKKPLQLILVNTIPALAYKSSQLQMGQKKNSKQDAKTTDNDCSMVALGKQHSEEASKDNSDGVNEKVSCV
Outline: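 CHO cells stably expressing human HTR2A, plated 18 h, loaded with calcium dye 1 h at 37 C. Agonist mode: compounds added and intracellular calcium fluorescence recorded kinetically for 2 min at 1 sec intervals.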

[16] = biological target: Muscarinic acetylcholine receptor M1 (Homo sapiens) (UniProt P11229); assay: Cholinergic receptor muscarinic 1 (CHRM1) small molecule antagonists, cell-based qHTS assay (AID 1963588); also: nearly all actives have a fitted effect of over 40% in size
Sequence of Muscarinic acetylcholine receptor M1 (Homo sapiens) (P11229 whole entry, looked up): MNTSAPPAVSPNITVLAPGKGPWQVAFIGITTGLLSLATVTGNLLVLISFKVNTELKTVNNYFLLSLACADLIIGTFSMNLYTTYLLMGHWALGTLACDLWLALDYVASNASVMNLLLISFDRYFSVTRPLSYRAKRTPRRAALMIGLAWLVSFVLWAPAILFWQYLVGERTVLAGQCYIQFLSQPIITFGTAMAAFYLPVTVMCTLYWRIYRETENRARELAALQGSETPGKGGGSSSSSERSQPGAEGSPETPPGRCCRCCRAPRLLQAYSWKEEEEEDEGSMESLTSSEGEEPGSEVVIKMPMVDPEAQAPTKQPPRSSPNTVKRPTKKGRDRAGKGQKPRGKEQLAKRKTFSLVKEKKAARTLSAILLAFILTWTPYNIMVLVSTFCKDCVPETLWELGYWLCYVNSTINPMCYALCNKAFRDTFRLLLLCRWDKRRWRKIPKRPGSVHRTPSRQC
Outline: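 Compounds were tested at 15 concentrations in three independent runs. Dye-loaded CHRM1-CHO cells were exposed 5 min at room temperature before stimulation by acetylcholine added at 50nM. Intracellular calcium was read kinetically on FDSS for 3 min.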

[17] = biological target: Muscarinic acetylcholine receptor M1 (Homo sapiens) (UniProt P11229); assay: Cholinergic receptor muscarinic 1 (CHRM1) small molecule agonists, cell-based qHTS assay (AID 1963589); also: nearly all actives have a fitted effect of over 35% in size
Outline: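 Homogeneous fluorescence calcium flux, agonist mode. Human M1-expressing CHO cells; compound dosed at 15 concentrations, three independent runs; signal sampled every 1 sec.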

[18] = cAMP Responsive Elements (CRE) small molecule agonists, cell-based qHTS assay (AID 1963590)
Outline: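 HEK 293T cells stably bearing CRE-bla were plated at 2,000 cells per well and rested 18 h. Compounds, positive controls or DMSO were added for 3 h at 37 C. LiveBLAzer B/G substrate was then loaded for 2 h at room temperature.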

[19] = p53 small molecule agonists, cell-based qHTS assay (AID 1963582; active = well fitted activation curve with a large enough effect in the signal ratio in the repeat runs, not every such curve was filed as active; the % refers to the signal ratio)
Outline: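 16 h compound exposure (37 C) of p53 response element–bla cells, preceded by 5 h recovery at 37 C/5% CO2; read-out via LiveBLAzer B/G FRET substrate, 2 h RT, fluorescence intensity.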

[20] = cAMP Responsive Elements (CRE) small molecule antagonists, cell-based qHTS assay (AID 1963591; active = well fitted inhibition curve with a large enough effect in the signal ratio in the repeat runs, not every such curve was filed as active; the % refers to the signal ratio)
Outline: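 First, CRE-bla HEK293T cells settled 18 h at 37 C. Next, compound and 0.25 uM final NKH477 were applied for 3 h. Last, LiveBLAzer B/G substrate was loaded for 2 h at room temperature.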

Measured: Potency

CC(C)(C)NC(=O)[C@H]1CC[C@H]2[C@@H]3CC[C@H]4NC(=O)C=C[C@]4(C)[C@H]3CC[C@]12C
not listed: [15] | [16] | [17] | [18] | [19] | [20]
inactive: all other assays above

C[Si](C)(C)N[Si](C)(C)C
not listed: [19] | [20]
inactive: all other assays above

CCCc1c(OCCCCc2nn[nH]n2)ccc(C(C)=O)c1O
not listed: [12] | [18] | [19] | [20]
inactive: all other assays above

O=C(O)CCCCCCCC(=O)O
not listed: [10]
inactive: all other assays above

COc1cc(C=O)ccc1O
not listed: [19]
inactive: all other assays above

CCO[Si](CCCN)(OCC)OCC
not listed: [14] | [19]
inactive: all other assays above

CC(=O)OC(C)C
not listed: [12] | [14] | [19]
inactive: all other assays above
